Screening data as filed in PubChem.
Hits are enriched below; roughly 3.4% of the tested compounds scored in any of these assays.
MITF primary – MITF inhibitors, primary screen, biochemical, AlphaScreen, human. Microphthalmia-associated transcription factor (Homo sapiens), O75030. AlphaScreen MITF homodimerization, bead proximity signal. inhibition, % at 2.6 µM. 650,000 compounds, 0.91% hits. AID 1259374, 2018; in the data active = inhibition above about 50%
GPR151 ag – activators of human GPR151, primary screen, cell-based, PathHunter beta-arrestin, luminescence; activation, % at 11.2 µM; 650,000 compounds, 1% hits; PathHunter beta-arrestin GPR151 cells; G-protein coupled receptor 151 (Homo sapiens), Q8TDV0; AID 1508602, 2020; in the data active = activation above about 4.9%
TEAD-YAP block – TEAD-YAP interaction inhibition, primary screen, TEAD-YAP interaction inhibitor project, luminescence, HEK-TIYL cells | TEAD-Gal4/YAP UAS-luciferase luminescence | inhibition, % at 9.12 µM | 640,000 compounds, 1.4% hits | AID 1259422, 2018; in the data active = inhibition above about 32%
FBW7 activator – FBW7 E3 ligase activators, primary screen, biochemical, AlphaScreen, human; F-box/WD repeat-containing protein 7 (Homo sapiens), Q969H0; AlphaScreen FBW7–phospho-cyclin E peptide binding, activator screen; normalized activity (activation), % at 26.1 µM; 650,000 compounds, 0.13% hits; AID 1259310, 2017; in the data active = normalized activity above about 1.9%;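 note: purified mutant Fbw7 with reduced substrate affinity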
Target sequence (Q969H0 whole entry, looked up): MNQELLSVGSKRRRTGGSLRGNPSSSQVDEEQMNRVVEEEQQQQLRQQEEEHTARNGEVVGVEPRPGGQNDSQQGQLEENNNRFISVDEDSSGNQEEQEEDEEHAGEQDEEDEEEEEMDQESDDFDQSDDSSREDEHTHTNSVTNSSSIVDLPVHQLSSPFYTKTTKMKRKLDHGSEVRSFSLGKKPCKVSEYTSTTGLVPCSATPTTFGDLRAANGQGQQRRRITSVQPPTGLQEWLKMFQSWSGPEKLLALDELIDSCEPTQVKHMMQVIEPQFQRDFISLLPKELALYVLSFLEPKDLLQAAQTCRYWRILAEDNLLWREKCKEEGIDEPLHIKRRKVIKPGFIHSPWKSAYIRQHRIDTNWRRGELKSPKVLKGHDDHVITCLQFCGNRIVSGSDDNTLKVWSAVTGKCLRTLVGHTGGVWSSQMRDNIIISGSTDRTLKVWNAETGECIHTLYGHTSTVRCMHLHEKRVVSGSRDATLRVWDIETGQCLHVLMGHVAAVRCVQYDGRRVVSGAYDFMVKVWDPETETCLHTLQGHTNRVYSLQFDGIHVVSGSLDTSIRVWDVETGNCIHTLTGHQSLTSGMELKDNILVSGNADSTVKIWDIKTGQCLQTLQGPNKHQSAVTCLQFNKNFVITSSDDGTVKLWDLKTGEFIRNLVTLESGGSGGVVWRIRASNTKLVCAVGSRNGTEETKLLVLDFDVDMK
MITF inh conf – MITF inhibitors, retest of hits, confirmation, biochemical, AlphaScreen, triplicate | AlphaScreen MITF homodimerization, biotin/His-MITF beads | inhibition, % at 2.6 µM | shares compounds with MITF primary | AID 1259372, 2018 | 4,700 compounds, 16% hits;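 active = inhibition above a cutoff derived from the DMSO control wells, cut at about 28% in these data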;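 note: inhibitors lower the bead chemiluminescence by keeping MITF from dimerizing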
AS interf DR – AlphaScreen optical interference compounds, dose response, counter-screen, biochemical, HTS. IC50, µM. AlphaScreen optical interference counterscreen, cell-free. shares compounds with MITF primary. AID 1259373, 2018. 480 compounds, 6% hits; call rule not given here
AlphaScreen intf2 – AlphaScreen optical interference compounds, counter-screen for MITF inhibitor project, biochemical, triplicate. LysRS AlphaScreen counterscreen, signal interference. shares compounds with MITF primary. inhibition, % at 2.6 µM. AID 1259376, 2018. 4,700 compounds, 7.6% hits;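 active = inhibition above a cutoff derived from the DMSO control wells, cut at about 30% in these data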
Numbers stand for hits.

COC(=O)C1=C(C)OC(N)=C(C#N)C1c1ccc(Cl)cc1 (configuration not stated) was read as MITF primary inactive, GPR151 ag inactive, TEAD-YAP block inactive and FBW7 activator inactive.
`O=C(Nc1ccccc1)c1ccc2nc(Nc3ccncc3)sc2c1` gave MITF primary inactive, GPR151 ag inactive, TEAD-YAP block inactive and FBW7 activator inactive.
Cc1cccc(NC(=O)Cc2ccc3c(c2)OCO3)n1 was read as MITF primary inactive, GPR151 ag inactive, TEAD-YAP block inactive and FBW7 activator inactive.
`Cc1ccc(N[C@@H]2OC[C@@H](O)C(O)C2O)cc1N[C@@H]1OC[C@@H](O)C(O)C1O` (some centres not stated) gave MITF primary 72, GPR151 ag inactive, TEAD-YAP block inactive, FBW7 activator inactive, MITF inh conf 71 and AlphaScreen intf2 inactive.
`CCCC(C)C(=O)Nc1ccccc1C` (configuration not stated) gave MITF primary 51, GPR151 ag inactive, TEAD-YAP block inactive, FBW7 activator inactive, MITF inh conf inactive and AlphaScreen intf2 inactive.
For COc1cccc(OC)c1C(=O)N1CCN(Cc2ccccc2Br)CC1 the results were MITF primary 63.1, GPR151 ag inactive, TEAD-YAP block inactive, FBW7 activator inactive, MITF inh conf inactive and AlphaScreen intf2 inactive.
Screening O=C1CC(C(=O)N2CC3CCC2C3)Cc2nc(NC(=O)c3c(F)cccc3Cl)sc21 (configuration not stated) returned MITF primary inactive, GPR151 ag inactive, TEAD-YAP block inactive and FBW7 activator inactive.
Screening O=c1c2cccc3c2c(nn1Cc1ccccc1Cl)-c1ccccc1-3 returned MITF primary inactive, GPR151 ag inactive, TEAD-YAP block inactive and FBW7 activator inactive.
Screening CC(C)n1c(NCCN2CCOCC2)nc2c(NCCN3CCOCC3)ncnc21 returned MITF primary 67, GPR151 ag inactive, TEAD-YAP block inactive, FBW7 activator inactive, MITF inh conf inactive and AlphaScreen intf2 inactive.
For CCCNCc1ccccc1OCC(=O)NCc1ccccc1 the results were MITF primary inactive, GPR151 ag inactive, TEAD-YAP block inactive and FBW7 activator inactive.
`Cc1cccc(OCCCCn2cnc3ccccc3c2=O)c1` gave MITF primary inactive, GPR151 ag inactive, TEAD-YAP block inactive and FBW7 activator inactive.
CC1CCCCN1CCNC(=O)Cn1ncn2nc(-c3cccs3)cc2c1=O (configuration not stated) was read as MITF primary inactive, GPR151 ag inactive, TEAD-YAP block inactive and FBW7 activator inactive.
For COc1ccc(CN2CCN(Cc3ccc(F)cc3)CC2)c(OC)c1 the results were MITF primary 81.2, GPR151 ag inactive, TEAD-YAP block inactive, FBW7 activator inactive, MITF inh conf inactive and AlphaScreen intf2 inactive.
`O=C(Nc1ccc(-c2cn[nH]c2)c(C(F)(F)F)c1)C1COc2ccccc2O1` (configuration not stated) gave MITF primary 61, GPR151 ag inactive, TEAD-YAP block inactive, FBW7 activator inactive, MITF inh conf 37, AS interf DR inactive and AlphaScreen intf2 inactive.
Screening COC(=O)c1ccc(CN2CCN(CC(=O)c3ccco3)CC2)cc1 returned MITF primary 69.5, GPR151 ag inactive, TEAD-YAP block inactive, FBW7 activator inactive, MITF inh conf inactive and AlphaScreen intf2 inactive.
For CCC(O)CNC(=O)c1cccc(OC2CCN(S(=O)(=O)N(C)C)CC2)c1 (configuration not stated) the results were MITF primary inactive, GPR151 ag inactive, TEAD-YAP block inactive and FBW7 activator inactive.
For c1ccc(CN2CCOCCOCCN(Cc3ccccc3)CCOCCOCC2)cc1 the results were MITF primary inactive, GPR151 ag inactive, TEAD-YAP block inactive and FBW7 activator inactive.
For CCOc1ccc(CN2CCC(N3CCN(C)CC3)CC2)cc1 the results were MITF primary 70, GPR151 ag inactive, TEAD-YAP block inactive, FBW7 activator inactive, MITF inh conf inactive and AlphaScreen intf2 inactive.
For O=C(NCc1ccccc1)c1ccc(CS(=O)c2ccc(Br)cc2)o1 (configuration not stated) the results were MITF primary inactive, GPR151 ag inactive, TEAD-YAP block inactive and FBW7 activator inactive.
